Measurements as given in the supplement of paper PMC10849652.
The full data set covers some 7,900 targets. This sample favours those with a hit. About 0.6% of all pairs of compound and target were hits.

These targets were tested with C1=CC=C(C=C1)C2=NC(=C(N2)C3=CC=NC=C3)C4=CC(=C(C=C4)Cl)O (assay: log2 fold change, soluble protein after heating vs DMSO (PISA); higher = thermal stabilisation; K562 cells, 10 uM, 30 min; active = over 0.2 and 3.5 SD of the protein, either way, in both replicates (recomputed)).
How it was run: (§1)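 Soluble protein was quantified by TMTpro 16plex LC-MS/MS after channel sums were equalised. It was obtained as the supernatant after 21,000xg for 90 min from pooled aliquots of K562 cells (2×10^6 cells/mL, 10 μM compound, 30 min) heated for 3 min across 48°C-58°C and extracted in PBS with 0.5% NP-40 at 4°C. Thermal stability values are relative to control samples and come from duplicates. They are given as log2 fold changes.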

UniProt P13807, sequence (P13807 whole entry, looked up): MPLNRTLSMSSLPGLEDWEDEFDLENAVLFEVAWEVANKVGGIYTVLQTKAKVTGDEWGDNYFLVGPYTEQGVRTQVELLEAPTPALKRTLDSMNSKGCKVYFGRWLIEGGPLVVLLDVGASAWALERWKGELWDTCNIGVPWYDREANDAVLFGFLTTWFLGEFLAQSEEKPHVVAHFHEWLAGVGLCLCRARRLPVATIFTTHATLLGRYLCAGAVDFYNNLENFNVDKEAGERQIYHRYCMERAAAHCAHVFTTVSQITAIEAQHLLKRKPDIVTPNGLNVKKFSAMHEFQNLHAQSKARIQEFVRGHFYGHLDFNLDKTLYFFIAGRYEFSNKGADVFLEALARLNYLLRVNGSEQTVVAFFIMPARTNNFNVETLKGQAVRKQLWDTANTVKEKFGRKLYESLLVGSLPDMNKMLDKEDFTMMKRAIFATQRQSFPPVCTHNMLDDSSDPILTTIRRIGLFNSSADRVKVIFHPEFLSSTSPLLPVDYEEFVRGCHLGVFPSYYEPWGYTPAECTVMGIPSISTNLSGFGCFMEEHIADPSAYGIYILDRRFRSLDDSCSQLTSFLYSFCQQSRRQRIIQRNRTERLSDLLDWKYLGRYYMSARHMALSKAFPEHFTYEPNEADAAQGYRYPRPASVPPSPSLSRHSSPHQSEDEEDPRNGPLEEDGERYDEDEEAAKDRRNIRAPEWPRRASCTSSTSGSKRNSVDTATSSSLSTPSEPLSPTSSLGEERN
UniProt Q10472, sequence (Q10472 whole entry, looked up): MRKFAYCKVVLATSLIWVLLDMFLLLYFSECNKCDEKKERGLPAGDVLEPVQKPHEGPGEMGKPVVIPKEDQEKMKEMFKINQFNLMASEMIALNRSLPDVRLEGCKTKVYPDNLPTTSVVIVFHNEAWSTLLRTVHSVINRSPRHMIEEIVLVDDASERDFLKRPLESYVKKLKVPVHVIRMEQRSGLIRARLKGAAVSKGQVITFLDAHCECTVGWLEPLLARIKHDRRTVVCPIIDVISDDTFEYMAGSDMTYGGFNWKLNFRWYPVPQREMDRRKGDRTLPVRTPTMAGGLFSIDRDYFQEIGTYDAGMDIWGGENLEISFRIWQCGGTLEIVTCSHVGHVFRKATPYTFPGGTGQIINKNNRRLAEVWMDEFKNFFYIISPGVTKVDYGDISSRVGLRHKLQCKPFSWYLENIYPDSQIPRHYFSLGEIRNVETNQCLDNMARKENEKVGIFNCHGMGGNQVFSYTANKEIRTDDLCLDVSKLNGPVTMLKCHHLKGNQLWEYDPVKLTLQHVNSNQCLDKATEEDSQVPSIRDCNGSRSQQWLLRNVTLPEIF
UniProt P52789, sequence (P52789 whole entry, looked up): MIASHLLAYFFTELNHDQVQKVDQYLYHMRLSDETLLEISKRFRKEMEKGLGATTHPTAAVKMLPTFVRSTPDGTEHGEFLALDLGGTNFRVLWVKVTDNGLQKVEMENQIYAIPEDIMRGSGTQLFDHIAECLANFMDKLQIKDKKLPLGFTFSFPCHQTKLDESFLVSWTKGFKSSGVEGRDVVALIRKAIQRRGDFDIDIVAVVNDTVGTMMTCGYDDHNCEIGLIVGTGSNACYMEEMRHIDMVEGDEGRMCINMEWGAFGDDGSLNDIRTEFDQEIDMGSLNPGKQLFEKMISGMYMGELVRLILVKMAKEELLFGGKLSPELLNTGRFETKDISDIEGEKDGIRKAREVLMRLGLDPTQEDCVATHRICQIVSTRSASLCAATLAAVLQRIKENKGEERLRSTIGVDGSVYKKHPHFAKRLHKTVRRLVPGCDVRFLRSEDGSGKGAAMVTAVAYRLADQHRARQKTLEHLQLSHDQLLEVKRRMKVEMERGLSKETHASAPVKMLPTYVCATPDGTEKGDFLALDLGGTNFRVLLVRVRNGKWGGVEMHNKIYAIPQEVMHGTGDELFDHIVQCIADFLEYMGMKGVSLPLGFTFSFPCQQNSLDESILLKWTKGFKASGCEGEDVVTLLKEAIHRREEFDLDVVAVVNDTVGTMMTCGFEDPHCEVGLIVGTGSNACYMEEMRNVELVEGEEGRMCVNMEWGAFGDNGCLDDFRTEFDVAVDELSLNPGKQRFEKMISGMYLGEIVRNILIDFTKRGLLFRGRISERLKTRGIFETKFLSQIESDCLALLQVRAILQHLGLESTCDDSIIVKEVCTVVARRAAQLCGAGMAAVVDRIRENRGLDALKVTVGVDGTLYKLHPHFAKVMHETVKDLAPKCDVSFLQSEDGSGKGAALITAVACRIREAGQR
UniProt Q9NZC3, sequence (Q9NZC3 whole entry, looked up): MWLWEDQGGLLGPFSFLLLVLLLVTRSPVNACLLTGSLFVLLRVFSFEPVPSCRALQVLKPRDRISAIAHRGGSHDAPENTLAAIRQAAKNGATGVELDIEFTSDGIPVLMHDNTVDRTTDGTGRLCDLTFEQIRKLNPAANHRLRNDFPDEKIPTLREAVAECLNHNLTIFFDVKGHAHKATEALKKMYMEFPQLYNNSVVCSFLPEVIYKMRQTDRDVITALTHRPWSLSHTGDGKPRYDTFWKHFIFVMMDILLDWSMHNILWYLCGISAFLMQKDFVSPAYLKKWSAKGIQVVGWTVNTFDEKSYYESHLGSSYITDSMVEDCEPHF
UniProt Q9P2H3, sequence (Q9P2H3 whole entry, looked up): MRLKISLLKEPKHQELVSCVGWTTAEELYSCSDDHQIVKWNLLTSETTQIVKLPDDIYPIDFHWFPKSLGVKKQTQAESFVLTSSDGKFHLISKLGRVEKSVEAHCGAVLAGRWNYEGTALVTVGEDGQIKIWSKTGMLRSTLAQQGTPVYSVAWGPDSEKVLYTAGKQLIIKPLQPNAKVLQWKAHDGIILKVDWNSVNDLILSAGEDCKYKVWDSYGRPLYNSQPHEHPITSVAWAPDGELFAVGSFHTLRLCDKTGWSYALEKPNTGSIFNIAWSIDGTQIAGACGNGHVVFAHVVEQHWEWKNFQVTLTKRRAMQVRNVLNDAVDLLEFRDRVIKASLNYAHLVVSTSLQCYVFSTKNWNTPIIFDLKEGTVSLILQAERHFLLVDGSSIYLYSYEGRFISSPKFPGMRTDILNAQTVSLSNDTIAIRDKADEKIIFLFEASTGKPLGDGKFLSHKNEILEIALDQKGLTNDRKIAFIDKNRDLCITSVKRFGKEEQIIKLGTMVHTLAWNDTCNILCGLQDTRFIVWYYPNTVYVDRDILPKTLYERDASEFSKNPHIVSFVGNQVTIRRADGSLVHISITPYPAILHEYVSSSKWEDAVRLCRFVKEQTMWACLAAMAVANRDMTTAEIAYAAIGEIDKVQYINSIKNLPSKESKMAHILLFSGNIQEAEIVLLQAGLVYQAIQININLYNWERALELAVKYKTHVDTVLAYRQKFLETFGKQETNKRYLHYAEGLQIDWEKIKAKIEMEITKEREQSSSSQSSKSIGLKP
UniProt Q9BYC5, sequence (Q9BYC5 whole entry, looked up): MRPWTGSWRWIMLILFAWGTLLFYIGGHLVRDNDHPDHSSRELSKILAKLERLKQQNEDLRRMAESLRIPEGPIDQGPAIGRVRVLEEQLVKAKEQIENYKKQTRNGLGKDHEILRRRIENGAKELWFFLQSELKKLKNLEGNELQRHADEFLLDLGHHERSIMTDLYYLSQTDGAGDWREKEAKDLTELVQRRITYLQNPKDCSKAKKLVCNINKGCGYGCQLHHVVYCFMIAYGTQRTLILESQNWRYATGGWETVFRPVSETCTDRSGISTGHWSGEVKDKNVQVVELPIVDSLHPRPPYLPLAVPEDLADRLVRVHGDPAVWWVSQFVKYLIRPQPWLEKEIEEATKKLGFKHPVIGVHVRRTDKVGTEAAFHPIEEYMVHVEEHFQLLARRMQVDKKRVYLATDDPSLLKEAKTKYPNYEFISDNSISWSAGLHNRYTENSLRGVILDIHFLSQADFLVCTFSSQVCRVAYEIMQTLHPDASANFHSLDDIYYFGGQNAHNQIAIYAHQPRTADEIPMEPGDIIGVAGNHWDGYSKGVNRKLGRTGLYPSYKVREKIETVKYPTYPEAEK
UniProt O76003, sequence (O76003 whole entry, looked up): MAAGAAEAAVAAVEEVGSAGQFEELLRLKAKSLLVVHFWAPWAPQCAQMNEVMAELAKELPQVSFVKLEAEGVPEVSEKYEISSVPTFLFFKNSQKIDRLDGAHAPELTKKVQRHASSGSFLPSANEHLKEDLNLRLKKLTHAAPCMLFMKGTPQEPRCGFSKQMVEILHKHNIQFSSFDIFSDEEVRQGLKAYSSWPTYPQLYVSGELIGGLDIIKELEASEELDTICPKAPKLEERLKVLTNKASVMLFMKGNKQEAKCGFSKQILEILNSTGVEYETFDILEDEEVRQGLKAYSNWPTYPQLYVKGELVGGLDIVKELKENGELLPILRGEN
UniProt Q86YM7, sequence (Q86YM7 whole entry, looked up): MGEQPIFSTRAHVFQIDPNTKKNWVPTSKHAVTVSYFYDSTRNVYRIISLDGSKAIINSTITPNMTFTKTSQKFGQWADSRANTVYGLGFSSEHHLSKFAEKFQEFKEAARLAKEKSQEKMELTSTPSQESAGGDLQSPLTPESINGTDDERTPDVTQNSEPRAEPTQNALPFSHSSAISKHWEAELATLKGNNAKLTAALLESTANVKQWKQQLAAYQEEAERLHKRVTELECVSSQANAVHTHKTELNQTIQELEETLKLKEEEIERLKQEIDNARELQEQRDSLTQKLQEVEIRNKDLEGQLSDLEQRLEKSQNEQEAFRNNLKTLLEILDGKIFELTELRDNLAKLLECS
UniProt O60725, sequence (O60725 whole entry, looked up): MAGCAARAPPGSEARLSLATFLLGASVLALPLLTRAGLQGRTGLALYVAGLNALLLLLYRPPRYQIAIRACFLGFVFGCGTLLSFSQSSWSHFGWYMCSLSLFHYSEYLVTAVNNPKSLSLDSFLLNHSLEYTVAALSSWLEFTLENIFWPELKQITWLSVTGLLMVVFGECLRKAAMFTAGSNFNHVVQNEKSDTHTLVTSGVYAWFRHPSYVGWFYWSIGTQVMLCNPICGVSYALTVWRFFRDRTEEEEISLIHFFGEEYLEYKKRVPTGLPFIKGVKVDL
UniProt Q9H0R8, sequence (Q9H0R8 whole entry, looked up): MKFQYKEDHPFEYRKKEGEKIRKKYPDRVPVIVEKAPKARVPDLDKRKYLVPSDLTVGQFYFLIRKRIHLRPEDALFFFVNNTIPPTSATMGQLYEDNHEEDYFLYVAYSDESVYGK

log2 fold change, inactive:
GBF1 (UniProt Q92538) -0.036, GABARAPL1 isoform 2 (UniProt Q9H0R8) -0.001, GPX4 (UniProt P36969) 0.142, HIP1 (UniProt O00291) 0.011, HNRNPUL1 (UniProt Q9BUJ2) 0.004, HIKESHI (UniProt Q53FT3) -0.002, FEN1 (UniProt P39748) 0.118, GLCCI1 (UniProt Q86VQ1) -0.264, GID4 (UniProt Q8IVV7) -0.072, GTF2E2 (UniProt P29084) -0.002, FUT8 (UniProt Q9BYC5) -0.004, HDHD2 (UniProt Q9H0R4) -0.015, HTATIP2 isoform 3 (UniProt Q9BUP3) 0.012, GTPBP6 (UniProt O43824) -0.036, FASTKD1 (UniProt Q53R41) 0.281, GLB1 (UniProt P16278) 0.013, IFITM3 (UniProt Q01628) 0.118, GDE1 (UniProt Q9NZC3) -0.029, GLS isoform 3 (UniProt O94925) 0, H2AFX (UniProt P16104) -0.087, GLUD2 (UniProt P49448) 0.03, HSD17B12 (UniProt Q53GQ0) 0.027, HK2 (UniProt P52789) 0.005, GYS1 (UniProt P13807) -0.14, FARS2 (UniProt O95363) 0.014, HDGFL2 (UniProt Q7Z4V5) -0.01, GSTM4 (UniProt Q03013) -0.031, ICMT (UniProt O60725) 0.122, ICAM1 (UniProt P05362) -0.01, HIST2H3A (UniProt Q71DI3) 0.047, IFT80 isoform 3 (UniProt Q9P2H3) -0.066, GALNT1 (UniProt Q10472) 0.06, GLRX3 (UniProt O76003) 0.031, GLUD1 (UniProt P00367) -0.033, HOMER1 (UniProt Q86YM7) -0.057

The targets below were run with C1=CC=C2C(=C1)C3=NNC4=CC=CC(=C43)C2=O in the same assay as above.
How it was run: as §1

log2 fold change, inactive:
GBF1 (UniProt Q92538) 0.033, GABARAPL1 isoform 2 (UniProt Q9H0R8) 0.02, GPX4 (UniProt P36969) -0.063, HIP1 (UniProt O00291) -0.166, HNRNPUL1 (UniProt Q9BUJ2) 0.014, HIKESHI (UniProt Q53FT3) -0.03, FEN1 (UniProt P39748) 0.026, GLCCI1 (UniProt Q86VQ1) -0.017, GID4 (UniProt Q8IVV7) -0.018, GTF2E2 (UniProt P29084) 0.03, FUT8 (UniProt Q9BYC5) -0.038, HDHD2 (UniProt Q9H0R4) -0.018, HTATIP2 isoform 3 (UniProt Q9BUP3) 0.033, GTPBP6 (UniProt O43824) -0.05, FASTKD1 (UniProt Q53R41) 0.093, GLB1 (UniProt P16278) -0.011, IFITM3 (UniProt Q01628) -0.01, GDE1 (UniProt Q9NZC3) -0.023, GLS isoform 3 (UniProt O94925) -0.082, H2AFX (UniProt P16104) -0.049, GLUD2 (UniProt P49448) 0.027, HSD17B12 (UniProt Q53GQ0) 0.064, HK2 (UniProt P52789) -0.017, GYS1 (UniProt P13807) 0.176, FARS2 (UniProt O95363) 0.065, HDGFL2 (UniProt Q7Z4V5) -0.046, GSTM4 (UniProt Q03013) -0.128, ICMT (UniProt O60725) -0.038, ICAM1 (UniProt P05362) -0.004, HIST2H3A (UniProt Q71DI3) -0.004, IFT80 isoform 3 (UniProt Q9P2H3) -0.229, GALNT1 (UniProt Q10472) -0.003, GLRX3 (UniProt O76003) -0.001, GLUD1 (UniProt P00367) 0, HOMER1 (UniProt Q86YM7) -0.015
